# Activity calls are given as the source filed them. Rule for the calls: active = hit-call score of the fitted dose curve at least 0.9, where 1 is the maximum; inactive = score below 0.9.
# Assay: BSK_3C_SRB: Viability Assessment in the BioMAP Diversity Plus: 3C Assay (AID 2283023);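 note: fitted both ways against DMSO so a hit may be signal rise or drop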
# Settings: primary human endothelial cells (HUVEC)
# Description: BSK_3C is a cell-based, multiplexed-readout assay that uses umbilical vein endothelium, a human vascular primary cell, with measurements taken at 24 hours after chemical dosing in a 96-well plate.BSK_3C_SRB is an assay component measured in the BSK_3C assay. It measures 0.1% sulforhodamine related to cell death using Sulforhodamine staining technology.Data from the assay component BSK_3C_SRB was analyzed into 1 assay endpoint. This assay endpoint, BSK_3C_SRB, was analyzed with bidirectional fitting relative to DMSO as the negative control and baseline of activity. Using a type of viability reporter, gain or loss-of-signal activity can be used to understand changes in the signaling. Furthermore, this assay endpoint can be referred to as a primary readout, because this assay has produced multiple assay endpoints where this one serves a signaling function. To generalize the intended target to other relatable targets, this assay endpoint is annotated to the cell morphology intended target family, where the subfamily is cell conformation.
# The levels of cell surface (or secreted, indicated by the prefix "s") biomarker endpoints were measured by ELISA. Overt cytotoxicity to cells in confluent adherent cultures (all systems other than the BT system) was assessed by measuring total protein levels using sulforhodamine B (SRB) staining in parallel cultures at the time of biomarker measurements, indicated as SRB endpoints. For proliferation assays for adherent cell types, individual cell types are cultured at sub-confluence and relative cell numbers quantified by SRB staining at time points optimized for each system (48 h: 3C and CASM3C systems; 72 h: BT and HDF3CGF systems; 96 h: SAg system). SRB was performed by staining cells with 0.1% SRB after fixation with 10% TCA and reading wells at 560 nm.Viability and proliferation of PBMC (T cells) was quantified by Alamar Blue reduction for the SAg and BT systems. For PBMC viability (referred to as PBMC Cytotoxicity within the assay endpoint names), cells were plated (75,000/well in a 96-well plate) and then chemical samples added for 1 h before addition of activators, SEB and TSST-1 (20 ng/mL final concentration each). Cells were incubated for 90 h. Then, Alamar Blue (20 uL/well) (Invitrogen, Cat DAL1100) was added for 6 h, and the plates were read with a fluorescence microplate reader at 546/580 nm (excitation/emission). For PBMC proliferation, cells were plated and activated as above but incubated for only 16 h prior to addition of Alamar Blue. Plates were read after 6 h.
SMILES,outcome,AC50
CC(C)=CCCC(C)=CC=O,inactive,–
COc1ccc(-n2nc(C(F)F)cc2-c2ccc(S(C)=O)cc2)cc1 (stereo not given),inactive,–
CC(C)=CCCC(C)CCO (stereo not given),inactive,–
O=C(O)CC(O)C(=O)O (stereo not given),inactive,–
CCOC(=O)CC(CC(=O)OCC)(OC(C)=O)C(=O)OCC,inactive,–
CNS(=O)(=O)c1cc(C(=O)N2CCC(CCN3C4CCC3CC(n3c(C)nc5ccccc53)C4)(c3cccc(F)c3)CC2)c(Cl)cc1F (stereo not given),–,20.6 µM (active)
COCCOCCOCCOC,inactive,–
CCCCCCCCO,inactive,–
CCn1nc(Cc2ccccc2)cc1C1CCN(C[C@H]2C[C@H](N(C)[C@@H](C(=O)O)C(C)C)C[C@@H]2c2cccc(F)c2)CC1,inactive,–
O=c1n(CC2CO2)c(=O)n(CC2CO2)c(=O)n1CC1CO1 (stereo not given),–,17.5 µM (active)
Cc1ccc(S(=O)(=O)O)cc1C,inactive,–
CC[C@H]1OC(=O)[C@H](C)[C@@H](O[C@H]2C[C@@](C)(OC)[C@@H](O)[C@H](C)O2)[C@H](C)[C@@H](O[C@@H]2O[C@H](C)C[C@H](N(C)C)[C@H]2O)[C@](C)(O)C[C@@H](C)C(=O)[C@H](C)[C@@H](O)[C@]1(C)O,inactive,–
C=CC(=C)CCC=C(C)C,inactive,–
Cc1ccc(C)c(O)c1,inactive,–
COc1ccc(/C=C/S(=O)(=O)NC(=O)c2ccc(C)cc2Cl)cc1,inactive,–
Nc1cccc(N)c1,inactive,–
CC1(C)C(=O)N(Br)C(=O)N1Br,inactive,–
O=C(O)CCN(C1(C(=O)NO)CCCC1)S(=O)(=O)c1ccc(Oc2ccc(F)cc2)cc1,inactive,–
CCCCCCCCCCCCCCCO,–,36.8 µM (active)
O=P(OC(CCl)CCl)(OC(CCl)CCl)OC(CCl)CCl,inactive,–

SMILES,outcome,AC50
Cc1ccc(O)cc1,inactive,–
CC[C@H](C)C(=O)O[C@H]1C[C@@H](C)C=C2C=C[C@H](C)[C@H](CC[C@@H]3C[C@@H](O)CC(=O)O3)[C@H]21,–,9.87 µM (active)
Nc1ccc(Nc2ccccc2)cc1,inactive,–
CCC(C)(C)C(=O)O[C@H]1C[C@@H](C)C=C2C=C[C@H](C)[C@H](CC[C@@H]3C[C@@H](O)CC(=O)O3)[C@H]21,–,3.97 µM (active)
CC(C)c1cccc(C(C)C)c1N1C(=O)c2ccc(O)cc2C1=O,–,17.3 µM (active)
O=C(O)c1cc(N=Nc2ccc(S(=O)(=O)Nc3ccccn3)cc2)ccc1O,inactive,–
COC(=O)c1c(Cl)c(Cl)c(C(=O)OC)c(Cl)c1Cl,inactive,–
CCCC(=O)OCC,inactive,–
O=C(CCCCCCCCc1cccnc1)N1CCC(C=C(c2ccccc2)c2ccccc2)CC1,–,8.88 µM (active)
CCOC(=O)COc1ccc2c(c1)CC(NCC(O)c1cccc(Cl)c1)CC2 (stereo not given),–,26.7 µM (active)
O=C1CCC(N2C(=O)c3ccccc3C2=O)C(=O)N1 (stereo not given),inactive,–
CC(C)=CCC/C(C)=C/CO,inactive,–
Cc1ccc(N)cc1O,inactive,–
O=C(O)c1cccc(N(Cc2cccnc2)c2ccc(OC(F)F)c(OC(F)F)c2)c1,inactive,–
CC1=CC(=O)CC(C)(C)C1,inactive,–
CCc1cc(SCc2sc(-c3ccc(C(F)(F)F)cc3)nc2CN2CCN(c3ccc(OC)cc3)CC2)ccc1OCC(=O)O,–,5.75 µM (active)
COc1ccc2sc(C(=O)Nc3nnn[nH]3)c(OC(C)C)c2c1,–,12.5 µM (active)
CCCN(C1CCN(C(=O)C2CCNCC2)CC1)[C@@H]1CCc2ccc(OC)cc2C1,inactive,–
CCOC(=O)c1ccc(C2CCC(NC[C@H](O)COc3ccc(O)c(NS(C)(=O)=O)c3)CC2)cc1 (stereo not given in full),–,25.1 µM (active)
C1=CCCC=CCCC=CCC1,inactive,–
